Calls of active or inactive are those of the source. Unless noted, how the calls were made is not given here.
How the values were obtained:
[1] = HepG2 liver cancer cell viability effects, profiling panel, resazurin fluorescence, 24 h, PK04 Diversity Set (AID 1172); settings: higher = more signal; further: test concentration not given here
[2] = basal S. cerevisiae growth modulation, no modifier, primary screen, OD600, strain BY4716, 24 h, basal condition (AID 1173); settings: OD600, 24 h, higher = more signal, called active from +8 up or from −8 down
[3] = MM1S myeloma cell viability, profiling panel, resazurin fluorescence, basal, 24 h, PK04 Diversity Set (AID 1174); settings: higher = more signal, called active from +8 up or from −8 down;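 further: MM1S multiple myeloma cell line; test concentration not given here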
[4] = biological target: Dihydroorotate dehydrogenase (quinone), mitochondrial (Plasmodium falciparum (isolate 3D7)) (UniProt Q08210); test: PfDHODH enzyme inhibitors, primary screen, biochemical, C-terminal His tag, absorbance 600 nm (AID 1175); settings: DCIP absorbance 600 nm, higher = more signal, called active from +8 up or from −8 down;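 further: recombinant parasite enzyme with a five histidine tag at its C terminus; test concentration not given here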
[5] = P. aeruginosa biofilm formation inhibitors, primary screen, strain PAO1, LB-PBS medium, absorbance 600 nm (AID 1176); further: test concentration not given here; settings: P. aeruginosa PAO1 growth/biofilm, A600, 12 h; higher = more signal
[6] = S. cerevisiae RM11-1a growth modifiers, primary screen, strain RM11-1a, OD600, basal, 24 h (AID 1177); settings: OD600, 24 h, higher = more signal, called active from +8 up or from −8 down;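 further: cultures grown under basal conditions with no added stressor; test concentration not given here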
[7] = E. coli acrAB mutant growth effects, primary screen, E. coli filamentation inducers, strain DRC39, OD650, 24 h (AID 1178); settings: higher = more signal, called active from +8 up or from −8 down;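 further: growth measured as culture turbidity by optical density at 650 nm; test concentration not given here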
[8] = E. coli acrAB mutant growth effects, primary screen, E. coli filamentation inducers, strain DRC39, OD650, 48 h (AID 1179);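 further: screen aims at cell division blockers that make cells filament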; settings: E. coli DRC39 delta-acrAB growth, higher = more signal, called active from +8 up or from −8 down
[9] = RPMI8226 myeloma cell viability, profiling panel, resazurin fluorescence, basal, 24 h, PK04 Diversity Set (AID 1180); settings: higher = more signal;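 further: RPMI8826 multiple myeloma cell line at 5000 cells per well; test concentration not given here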
[10] = biological target: E3 ubiquitin-protein ligase XIAP (Homo sapiens) (UniProt P98170); test: XIAP binders, primary screen, biophysical, small-molecule microarray, fluorescence 635 nm (AID 1181); settings: small-molecule microarray binding, higher = more signal;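 further: score merges 667 nm emission and signal to noise over triplicate slides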
E3 ubiquitin-protein ligase XIAP (Homo sapiens), sequence (P98170 whole entry, looked up): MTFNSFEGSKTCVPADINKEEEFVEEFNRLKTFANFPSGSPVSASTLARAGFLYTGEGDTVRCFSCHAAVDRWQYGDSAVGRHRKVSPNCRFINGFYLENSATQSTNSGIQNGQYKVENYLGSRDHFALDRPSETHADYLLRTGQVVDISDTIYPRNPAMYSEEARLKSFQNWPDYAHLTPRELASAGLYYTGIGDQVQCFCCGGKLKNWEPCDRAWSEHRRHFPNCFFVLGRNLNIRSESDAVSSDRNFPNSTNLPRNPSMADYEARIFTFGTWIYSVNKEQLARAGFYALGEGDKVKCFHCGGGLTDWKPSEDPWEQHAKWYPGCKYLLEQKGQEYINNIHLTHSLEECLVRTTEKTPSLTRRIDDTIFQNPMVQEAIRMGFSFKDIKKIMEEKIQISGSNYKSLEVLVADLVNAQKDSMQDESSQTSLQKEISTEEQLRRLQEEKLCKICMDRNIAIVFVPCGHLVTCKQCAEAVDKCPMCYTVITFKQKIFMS

Dihydroorotate dehydrogenase (quinone), mitochondrial (Plasmodium falciparum (isolate 3D7)), sequence (Q08210 whole entry, looked up): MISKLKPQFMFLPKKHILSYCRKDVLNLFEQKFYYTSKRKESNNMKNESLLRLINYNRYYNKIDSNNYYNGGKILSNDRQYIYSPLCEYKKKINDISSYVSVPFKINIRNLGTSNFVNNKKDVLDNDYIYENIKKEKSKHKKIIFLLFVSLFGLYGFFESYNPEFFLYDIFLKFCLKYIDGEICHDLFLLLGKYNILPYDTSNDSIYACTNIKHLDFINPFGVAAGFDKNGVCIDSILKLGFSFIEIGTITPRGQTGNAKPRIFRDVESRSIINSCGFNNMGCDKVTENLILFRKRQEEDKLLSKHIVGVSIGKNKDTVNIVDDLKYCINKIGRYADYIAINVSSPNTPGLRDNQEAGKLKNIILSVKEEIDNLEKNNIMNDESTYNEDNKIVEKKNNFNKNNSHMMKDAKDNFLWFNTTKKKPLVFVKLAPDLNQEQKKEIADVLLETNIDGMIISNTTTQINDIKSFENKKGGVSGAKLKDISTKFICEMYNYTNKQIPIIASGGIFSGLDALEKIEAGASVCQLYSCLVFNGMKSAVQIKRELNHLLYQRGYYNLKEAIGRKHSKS

SMILES	z-score [1]	z-score [2]	z-score [3]	composite z-score [4]	z-score [5]	z-score [6]	z-score [7]	z-score [8]	z-score [9]	composite z-score [10]
COC(=O)C1=CC(CCCO)=CC(C)N(Cc2cccc(OC(F)(F)F)c2)C=C1C(=O)OC (stereo not given)	0.0252	-1.78 (inactive)	-0.0934 (inactive)	-2.73 (inactive)	0.227 (inactive)	0.0728 (inactive)	1.38 (inactive)	1.21 (inactive)	-0.123	0.365
CCCCCN1CC=CC23O[C@@H]4/C=C\CCC(C)OC(=O)C4[C@H]2C(=O)N(CCCCCCO)[C@@H]3C1=O (stereo not given in full)	1.1	-0.262 (inactive)	0.798 (inactive)	-1.35 (inactive)	0.165 (inactive)	0.422 (inactive)	1.11 (inactive)	0.848 (inactive)	1.26	-0.359
CC(C)N1CC=CC23O[C@@H]4/C=C\CCCOC(=O)C4[C@H]2C(=O)N(CCCCCCO)[C@@H]3C1=O (stereo not given in full)	0.95	-1.13 (inactive)	1.3 (inactive)	-0.475 (inactive)	-0.401 (inactive)	0.0759 (inactive)	1.62 (inactive)	1.93 (inactive)	0.708	0.0537
[N-]=[N+]=NCc1ccccc1[C@@H]1OC(c2ccc(OCCCO)cc2)=N[C@]1(Cc1ccccc1N=[N+]=[N-])C(=O)N1CCCCC1	0.56	-0.139 (inactive)	-1.98 (inactive)	0.303 (inactive)	0.327 (inactive)	1.09 (inactive)	-0.0949 (inactive)	0.599 (inactive)	-2.88	0.172
CCCCCCCCCCC(O)C1C=CC2C(=O)N(C)C(=O)C2N1Nc1cc(OC)c(OC)c(OC)c1 (stereo not given)	-2.36	-1.36 (inactive)	-3.17 (inactive)	-1.3 (inactive)	0.971 (inactive)	0.439 (inactive)	-0.875 (inactive)	-1.12 (inactive)	-3.54	-0.182
CC(C)[C@H]1NC(=O)[C@@]23C(=O)N[C@@H](Cc4ccccc4)C2[C@H](C)[C@@]2(C)O[C@H]2C3/C=C/C/C=C\CNC(=O)[C@H](Cc2ccccc2)NC1=O (stereo not given in full)	-0.875	-0.516 (inactive)	-0.504 (inactive)	-0.141 (inactive)	-0.377 (inactive)	-0.472 (inactive)	-0.0953 (inactive)	-1.2 (inactive)	-1.26	-0.288
C=C(/C(=C/C[C@@H](OC(C)=O)c1ccc(CO)o1)c1cc(C(=O)OC)ccc1OC)C(C)C	-0.0187	-0.367 (inactive)	-0.912 (inactive)	-0.805 (inactive)	0.731 (inactive)	0.4 (inactive)	0.769 (inactive)	0.533 (inactive)	-0.0967	0.146
[N-]=[N+]=NCc1ccccc1C[C@@]1(C(=O)N2CCCCC2)N=C(c2ccc(OCCCO)cc2)O[C@@H]1c1ccccc1CN=[N+]=[N-]	-0.539	0.069 (inactive)	-1.27 (inactive)	0.669 (inactive)	1.87 (inactive)	1.61 (inactive)	0.191 (inactive)	0.594 (inactive)	-0.911	-0.117
COC(=O)[C@@]1(Cc2ccccc2)[C@H]2c3cc(C(=O)N4CCCC4)n(CCSCCO)c3C[C@H]2CN1C(=O)c1ccccc1	-1.19	0.712 (inactive)	-1.63 (inactive)	-0.337 (inactive)	0.824 (inactive)	0.53 (inactive)	-1.01 (inactive)	-0.853 (inactive)	-1.68	0.361
[N-]=[N+]=NCc1ccccc1C[C@]1(C(=O)N2CCOCC2)COC(c2ccc(OCCCO)cc2)=N1	0.0629	-2.42 (inactive)	0.117 (inactive)	0.42 (inactive)	0.715 (inactive)	1.43 (inactive)	2.56 (inactive)	1.71 (inactive)	0.698	0.18
COCCOC(=O)N1C(=O)[C@@]2(c3cc(C#Cc4ccc(OC)cc4)ccc31)[C@H](C(=O)NC[C@H](O)c1ccccc1)[C@H]1C(=O)O[C@H](c3ccccc3)[C@H](c3ccccc3)N1[C@@H]2c1ccc(OCCO)cc1	1.21	1.95 (inactive)	0.0406 (inactive)	1.86 (inactive)	1.93 (inactive)	2.67 (inactive)	0.14 (inactive)	-0.35 (inactive)	-0.285	-0.0883
C=C(CCCC)C(=O)CC[C@H](OC(=O)c1ccccc1-c1ccccc1C(=O)O)c1ccccc1OCCO	-1.08	-1.45 (inactive)	-0.976 (inactive)	-0.824 (inactive)	0.91 (inactive)	-0.0444 (inactive)	0.506 (inactive)	0.237 (inactive)	-1.03	0.0416
COCCOC(=O)N1C(=O)[C@@]2(c3cc(C#CCNC(N)=O)ccc31)[C@H](c1ccc(O)cc1)N1[C@H](c3ccccc3)[C@H](c3ccccc3)OC(=O)[C@H]1[C@@H]2C(=O)N1CCN(c2ncccn2)CC1	0.392	2.72 (inactive)	-0.441 (inactive)	-0.265 (inactive)	2.81 (inactive)	3.03 (inactive)	-0.123 (inactive)	0.0896 (inactive)	-0.0784	-0.205
O=C1C2C=CC(C(O)c3ccco3)N(Nc3ccccc3)C2C(=O)N1c1ccccc1 (stereo not given)	0.875	-0.633 (inactive)	-0.321 (inactive)	1.05 (inactive)	-0.283 (inactive)	0.829 (inactive)	-0.706 (inactive)	0.154 (inactive)	0.628	-0.0264
O=C1OCCC=C[C@H]2OC34C=CCN(c5ccc(Cl)cc5)C(=O)[C@H]3N(CCCCCCO)C(=O)[C@@H]4C12 (stereo not given in full)	0.546	-0.247 (inactive)	1.35 (inactive)	-0.477 (inactive)	-0.786 (inactive)	0.311 (inactive)	1.38 (inactive)	1.74 (inactive)	1.23	-0.474
C=C(C)C1CCC(C(O)C2C=CC3C(=O)N(C)C(=O)C3N2Nc2cc(OC)c(OC)c(OC)c2)CC1 (stereo not given)	-1.15	0.552 (inactive)	-0.901 (inactive)	-0.896 (inactive)	0.971 (inactive)	0.065 (inactive)	-0.274 (inactive)	-0.379 (inactive)	-1.27	0.153
COCCOC(=O)N1C(=O)[C@@]2(c3cc(C#CCC(C(=O)OC)C(=O)OC)ccc31)[C@H](c1ccc(OCCO)cc1)N1[C@H](c3ccccc3)[C@H](c3ccccc3)OC(=O)[C@H]1[C@@H]2C(=O)Nc1nc2ccccc2s1	1.13	1.05 (inactive)	0.814 (inactive)	-1.53 (inactive)	3.58 (inactive)	3.24 (inactive)	1.18 (inactive)	0.901 (inactive)	-1.15	0.0506
CC(=O)NCCCC[C@@H]1NC(=O)[C@H]2C[C@@H](C(=O)NCCCCCNC(=O)CS)[C@@H](c3cccc(OCCO)c3)N2C1=O	-0.223	0.332 (inactive)	-0.0374 (inactive)	0.657 (inactive)	0.559 (inactive)	-0.39 (inactive)	-0.0744 (inactive)	0.382 (inactive)	-0.653	2.75
COCCOC(=O)N1C(=O)[C@@]2(c3ccccc31)[C@H](c1ccccc1OCCO)N1[C@H](c3ccccc3)[C@H](c3ccccc3)OC(=O)[C@H]1[C@@H]2C(=O)N1CCCCCCC1	0.293	1.7 (inactive)	-0.097 (inactive)	0.054 (inactive)	2.48 (inactive)	1.39 (inactive)	0.542 (inactive)	-1.15 (inactive)	-0.353	1.57
C=CCNC(=O)[C@H]1[C@@H]2C(=O)O[C@@H](c3ccccc3)[C@@H](c3ccccc3)N2[C@@H](c2ccc(OCCO)cc2)[C@]12C(=O)N(C(=O)OCCOC)c1ccc(C#Cc3ccc(OC)cc3)cc12	-1.14	0.583 (inactive)	0.476 (inactive)	-2.05 (inactive)	2.11 (inactive)	2.22 (inactive)	1.07 (inactive)	0.941 (inactive)	0.637	-0.0344
COCC1=C2[C@@H](CCc3ccccc3)OB(O)C[C@@H]2[C@@H]2C(=O)N(C)C(=O)[C@@H]2C1	-0.227	-0.926 (inactive)	-0.439 (inactive)	-0.173 (inactive)	0.294 (inactive)	0.0903 (inactive)	-0.0919 (inactive)	0.0253 (inactive)	-0.377	0.0512
C=CCC(OC(C)=O)[C@@H]1[C@@H](N(Cc2ccc(-c3cccc(C(F)(F)F)c3)o2)C(=O)c2cccc3ccccc23)c2cc(OCCCO)ccc2N1C(=O)Cc1ccc(OC)cc1 (stereo not given in full)	0.119	-1.8 (inactive)	0.0814 (inactive)	-0.349 (inactive)	-1.17 (inactive)	-0.0592 (inactive)	1.11 (inactive)	0.721 (inactive)	-0.189	-0.102
COc1ccc(C(O)C2C=CC3C(=O)N(c4ccccc4)C(=O)C3N2Nc2ccc(C(C)C)cc2)c2ccccc12 (stereo not given)	-2.57	-1.62 (inactive)	-0.871 (inactive)	0.183 (inactive)	1.8 (inactive)	0.427 (inactive)	0.0571 (inactive)	0.313 (inactive)	-0.208	0.349
